Results from PubChem BioAssay.
Active and inactive are the calls of the source.

Columns and labels:
[1] = test system: Plasmodium falciparum Sir2 (PF13_0152, Sir2A); experiment: pfSir2 binders on small-molecule microarrays, primary screen, biochemical, small-molecule microarray, 635 nm fluorescence (AID 1098); settings: small-molecule microarray binding, fluorescence 635 nm; higher = more signal;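 note: score merges spot fluorescence intensity with its signal-to-noise ratio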
[2] = small-molecule microarray binders of probe aDKK1, primary screen, biochemical, biotinylated probe, 635/667 nm fluorescence (AID 1099); settings: higher = more signal;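 note: score merges 667nm spot fluorescence with signal to noise across triplicate slides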
[3] = small-molecule microarray binders of probe aCHRDL2, primary screen, biochemical, biotinylated probe, 635/667 nm fluorescence (AID 1100); settings: higher = more signal
[4] = splicing luciferase reporter signal modulators, primary screen, spliceosome inhibition project, cell-based, HEK293, splice +/- reporter (AID 1101); settings: luminescence, 24 h, higher = more signal, called active from +8 up or from −8 down;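 note: HEK293 cells carrying a splicing-competent luciferase reporter gene; test concentration not given here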
[5] = target: Fibroblast growth factor 10 (Homo sapiens) (UniProt O15520); experiment: FGF10 binders on small-molecule microarrays, primary screen, biochemical, small-molecule microarray, 635 nm fluorescence (AID 1102); settings: FGF10 binding, fluorescence 635 nm, higher = more signal
Fibroblast growth factor 10 (Homo sapiens), sequence (O15520 whole entry, looked up): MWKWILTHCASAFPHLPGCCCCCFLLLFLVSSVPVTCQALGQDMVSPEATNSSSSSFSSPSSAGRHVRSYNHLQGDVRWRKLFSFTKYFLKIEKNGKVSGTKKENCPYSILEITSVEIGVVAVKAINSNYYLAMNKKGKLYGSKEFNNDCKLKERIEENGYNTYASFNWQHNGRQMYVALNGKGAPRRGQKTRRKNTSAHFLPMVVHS

[6] = test system: glycogen synthase kinase-3 (GSK3A per assay name; protocol says GSK3B); experiment: GSK3 binders on small-molecule microarrays, primary screen, biochemical, small-molecule microarray, 635 nm fluorescence, GSK3A (AID 1103); settings: small-molecule microarray binding, fluorescence 635 nm; higher = more signal; note: the record names both GSK3A and GSK3B
[7] = target: Epidermal growth factor receptor (Homo sapiens) (UniProt P00533); experiment: EGFR binders on small-molecule microarrays, primary screen, biochemical, small-molecule microarray, 635 nm fluorescence (AID 1104); settings: EGFR binding, higher = more signal;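 note: score merges 667 nm emission intensity with spot signal to noise over triplicate slides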
Epidermal growth factor receptor (Homo sapiens), sequence (P00533 whole entry, looked up): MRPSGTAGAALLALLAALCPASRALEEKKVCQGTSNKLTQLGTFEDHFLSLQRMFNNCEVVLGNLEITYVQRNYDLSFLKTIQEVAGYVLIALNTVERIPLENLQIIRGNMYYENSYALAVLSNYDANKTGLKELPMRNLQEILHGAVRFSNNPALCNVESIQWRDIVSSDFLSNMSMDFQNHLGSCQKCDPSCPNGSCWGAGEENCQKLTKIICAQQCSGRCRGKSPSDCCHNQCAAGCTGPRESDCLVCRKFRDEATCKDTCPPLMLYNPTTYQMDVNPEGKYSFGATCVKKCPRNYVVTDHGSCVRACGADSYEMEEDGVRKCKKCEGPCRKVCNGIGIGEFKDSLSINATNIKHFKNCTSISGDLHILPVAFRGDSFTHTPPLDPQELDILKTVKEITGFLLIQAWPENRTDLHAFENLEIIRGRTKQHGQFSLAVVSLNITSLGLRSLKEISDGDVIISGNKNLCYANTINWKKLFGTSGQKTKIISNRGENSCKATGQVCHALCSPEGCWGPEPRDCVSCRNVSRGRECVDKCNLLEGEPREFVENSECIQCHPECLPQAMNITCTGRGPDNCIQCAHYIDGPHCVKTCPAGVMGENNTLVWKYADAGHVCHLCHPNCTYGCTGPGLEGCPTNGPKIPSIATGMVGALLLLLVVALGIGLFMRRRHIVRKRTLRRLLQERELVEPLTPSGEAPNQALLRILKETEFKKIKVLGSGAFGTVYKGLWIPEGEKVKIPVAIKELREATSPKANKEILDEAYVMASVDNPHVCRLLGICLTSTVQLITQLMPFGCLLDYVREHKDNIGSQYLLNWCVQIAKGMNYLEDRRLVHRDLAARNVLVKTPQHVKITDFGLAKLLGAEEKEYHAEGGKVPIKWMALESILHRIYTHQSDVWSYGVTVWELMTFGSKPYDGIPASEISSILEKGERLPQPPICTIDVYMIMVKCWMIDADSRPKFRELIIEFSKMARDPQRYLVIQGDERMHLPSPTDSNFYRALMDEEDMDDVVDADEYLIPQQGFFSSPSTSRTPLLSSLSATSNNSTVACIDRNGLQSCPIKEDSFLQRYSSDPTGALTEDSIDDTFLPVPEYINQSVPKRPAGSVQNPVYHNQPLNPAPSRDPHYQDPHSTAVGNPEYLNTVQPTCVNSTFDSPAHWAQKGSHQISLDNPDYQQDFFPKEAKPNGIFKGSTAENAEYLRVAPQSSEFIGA

[8] = target: Follistatin-related protein 3 (Homo sapiens) (UniProt O95633); experiment: FSTL3 binders on small-molecule microarrays, primary screen, biochemical, small-molecule microarray, 635 nm fluorescence (AID 1105); settings: FSTL3 binding, higher = more signal;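 note: score merges emission near 667 nm and signal to noise per printed spot across three slides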
Follistatin-related protein 3 (Homo sapiens), sequence (O95633 whole entry, looked up): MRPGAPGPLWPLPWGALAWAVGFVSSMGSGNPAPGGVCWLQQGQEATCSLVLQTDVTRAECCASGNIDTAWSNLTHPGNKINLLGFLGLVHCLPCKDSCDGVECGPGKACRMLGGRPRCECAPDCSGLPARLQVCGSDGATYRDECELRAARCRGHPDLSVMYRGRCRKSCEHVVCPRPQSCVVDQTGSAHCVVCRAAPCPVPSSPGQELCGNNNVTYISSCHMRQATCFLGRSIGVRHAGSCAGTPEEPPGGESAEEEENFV

[9] = target: Dickkopf-related protein 1 (Homo sapiens) (UniProt O94907); experiment: DKK1 binders on small-molecule microarrays, primary screen, biochemical, small-molecule microarray, 635 nm fluorescence scan (AID 1106); settings: DKK1 binding, higher = more signal;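 note: score merges emission near 667 nm with signal to noise over three replicate slides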
Dickkopf-related protein 1 (Homo sapiens), sequence (O94907 whole entry, looked up): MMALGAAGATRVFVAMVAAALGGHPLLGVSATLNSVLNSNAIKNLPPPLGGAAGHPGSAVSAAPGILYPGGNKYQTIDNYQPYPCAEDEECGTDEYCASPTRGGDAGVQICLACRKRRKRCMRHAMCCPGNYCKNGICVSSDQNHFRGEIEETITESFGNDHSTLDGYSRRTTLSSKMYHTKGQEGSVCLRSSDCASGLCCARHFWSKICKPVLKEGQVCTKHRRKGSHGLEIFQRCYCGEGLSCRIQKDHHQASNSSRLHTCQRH

[10] = test system: Inhibin beta A chain (activin A); experiment: INHBA (activin A) binders on microarrays, primary screen, biochemical, small-molecule microarray, 635 nm fluorescence scan (AID 1107); settings: small-molecule microarray binding, higher = more signal;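 note: mouse activin A protein probed at 4.33 µg/mL on printed slides; score merges bound-protein fluorescence near 667 nm with spot signal-to-noise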
[11] = test system: Human papillomavirus type 1a protein E7 (residues 44-93); experiment: HPV1a E7 fragment binders on microarrays, primary screen, biochemical, small-molecule microarray, residues 44-93, 635 nm fluorescence (AID 1108); settings: small-molecule microarray binding, fluorescence 635 nm; higher = more signal;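 note: E7 fragment applied at 1 µg/mL in TBST for 1 h at 4 C; score combines spot fluorescence with its signal to noise ratio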
[12] = modulators of HCV replicon luciferase signal, primary screen, HCV replication inhibitor project, Huh7 cells, luciferase reporter (AID 1109); settings: 48 h, higher = more signal;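 note: huh7 hepatoma cells harbouring a luciferase neomycin HCV replicon reporter; luciferase luminescence as measure of HCV replicon replication; test concentration not given here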
[13] = target: Left-right determination factor 2 (Homo sapiens) (UniProt O00292); experiment: LEFTY2 binders on small-molecule microarrays, primary screen, biochemical, small-molecule microarray, 635 nm fluorescence scan (AID 1110); settings: LEFTY2 binding, higher = more signal
Left-right determination factor 2 (Homo sapiens), sequence (O00292 whole entry, looked up): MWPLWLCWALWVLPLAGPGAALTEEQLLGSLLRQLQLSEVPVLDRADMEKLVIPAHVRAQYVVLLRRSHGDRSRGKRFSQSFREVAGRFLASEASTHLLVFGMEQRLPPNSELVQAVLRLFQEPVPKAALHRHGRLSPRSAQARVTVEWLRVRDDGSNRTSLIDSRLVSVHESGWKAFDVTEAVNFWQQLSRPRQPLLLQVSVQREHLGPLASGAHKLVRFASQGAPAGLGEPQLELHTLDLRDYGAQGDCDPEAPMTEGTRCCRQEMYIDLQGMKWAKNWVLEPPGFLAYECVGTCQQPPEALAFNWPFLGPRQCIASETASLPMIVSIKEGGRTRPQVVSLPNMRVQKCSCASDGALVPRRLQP

[14] = target: Calmodulin-1 (Homo sapiens) (UniProt P0DP23); experiment: CALM1 binders on microarrays, EGTA buffer, profiling panel, biochemical, small-molecule microarray, Cy5-labelled CALM1 (AID 1111); settings: Cy5-CALM1 binding fluorescence, higher = more signal;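 note: labelled calmodulin applied in Tris saline Tween buffer holding calcium plus EGTA and DTT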
[15] = target: Calmodulin-1 (Homo sapiens) (UniProt P0DP23); experiment: calcium-bound CALM1 binders on microarrays, profiling panel, artefact control for SMM control-protein annotation, biochemical, small-molecule microarray, Cy5-labelled CALM1, plus calcium (AID 1112); settings: Cy5-CALM1 binding fluorescence, higher = more signal;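 note: score merges spot fluorescence with signal to noise from triplicate slides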
[16] = small-molecule microarray binders of probe aWnt5a, primary screen, biochemical, biotinylated probe, 635/667 nm fluorescence (AID 1113); settings: higher = more signal;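 note: score merges 667 nm fluorescence intensity with signal-to-noise per printed feature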
[17] = small-molecule microarray binders of probe aShh, primary screen, biochemical, biotinylated probe, 635/667 nm fluorescence (AID 1114); settings: higher = more signal;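 note: probe is biotin-labelled aShh protein from a stem cell growth factor screen; measures binding of labelled protein to compounds printed on the slide; score merges feature fluorescence at 667 nm with signal-to-noise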
[18] = small-molecule microarray binders of probe aNog, primary screen, biochemical, biotinylated probe, 635/667 nm fluorescence (AID 1115); settings: higher = more signal;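 note: probe is biotinylated aNog protein used at 0.15 µg/mL for 1 h at 4 C; z-score combines 667 nm fluorescence of each spot with its signal to noise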
[19] = target: Torsin-1A-interacting protein 1 (Homo sapiens) (UniProt Q5JTV8); experiment: LAP1 binders from COS7 cell lysate, primary screen, small-molecule microarray, 635/667 nm fluorescence (AID 1116); settings: COS7-hLAP1 lysate binding, 635 nm fluorescence, higher = more signal
Torsin-1A-interacting protein 1 (Homo sapiens), sequence (Q5JTV8 whole entry, looked up): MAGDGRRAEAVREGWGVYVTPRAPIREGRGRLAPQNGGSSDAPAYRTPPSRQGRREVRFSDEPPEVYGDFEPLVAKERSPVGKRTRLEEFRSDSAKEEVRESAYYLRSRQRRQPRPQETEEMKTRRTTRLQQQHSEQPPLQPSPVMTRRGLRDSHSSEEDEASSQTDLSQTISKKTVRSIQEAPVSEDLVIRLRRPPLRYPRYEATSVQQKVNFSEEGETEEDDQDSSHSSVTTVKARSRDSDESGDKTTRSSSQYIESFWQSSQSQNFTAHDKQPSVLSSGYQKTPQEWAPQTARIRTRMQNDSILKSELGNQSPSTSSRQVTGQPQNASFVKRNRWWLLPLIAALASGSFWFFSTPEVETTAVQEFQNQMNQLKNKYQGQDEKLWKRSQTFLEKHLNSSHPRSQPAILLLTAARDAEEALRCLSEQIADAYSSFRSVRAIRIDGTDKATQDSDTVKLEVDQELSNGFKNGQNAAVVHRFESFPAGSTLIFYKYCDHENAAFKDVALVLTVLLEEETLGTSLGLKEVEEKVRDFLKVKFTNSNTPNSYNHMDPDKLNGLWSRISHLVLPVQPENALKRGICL

[20] = target: Alpha-bungarotoxin (Bungarus multicinctus) (UniProt P60615); experiment: alpha-bungarotoxin binders on microarray, profiling panel, artefact control for SMM control protein annotation, biochemical, small-molecule microarray, Alexa647 label, 635/667 nm fluorescence (AID 1117); settings: alpha-BTX-A647 binding fluorescence, higher = more signal
Alpha-bungarotoxin (Bungarus multicinctus), sequence (P60615 whole entry, looked up): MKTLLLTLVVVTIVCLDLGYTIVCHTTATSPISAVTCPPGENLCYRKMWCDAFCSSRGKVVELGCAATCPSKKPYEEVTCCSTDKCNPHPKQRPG

SMILES | composite z-score [1] | composite z-score [2] | composite z-score [3] | z-score [4] | composite z-score [5] | composite z-score [6] | composite z-score [7] | composite z-score [8] | composite z-score [9] | composite z-score [10] | composite z-score [11] | z-score [12] | composite z-score [13] | composite z-score [14] | composite z-score [15] | composite z-score [16] | composite z-score [17] | composite z-score [18] | composite z-score [19] | composite z-score [20]
COC(=O)[C@@]1(Cc2ccccc2)N=C(c2ccc(OCCCO)cc2)O[C@H]1c1ccccc1CN=[N+]=[N-] | 1.61 | 0.287 | 0.652 | 12.9 (active) | 0.722 | 0.893 | -0.0505 | 0.323 | 0.21 | 1.09 | 1.36 | -3.42 | 0.024 | -0.0422 | -0.193 | -0.0792 | -0.153 | -0.593 | 0.757 | 0.537
COCCOC(=O)N1C(=O)[C@@]2(c3cc(C#CC4(O)CCCCCC4)ccc31)[C@H](c1ccc(O)cc1)N1[C@H](c3ccccc3)[C@H](c3ccccc3)OC(=O)[C@H]1[C@@H]2C(=O)N1CCCCCCC1 | 1.08 | 1.2 | 0.771 | -0.803 (inactive) | 1.28 | 1.29 | 0.314 | 1.05 | 0.112 | 1.72 | -0.622 | -1.05 | 0.298 | -0.39 | -0.631 | 0.0742 | 0.0907 | 2.25 | 1.88 | 0.88
O=C(NCc1ccccc1)[C@@H]1c2ccccc2C(=O)N(Cc2cc(C(F)(F)F)cc(C(F)(F)F)c2)[C@H]1c1ccc(CO)cc1 | 0.569 | 0.0477 | 0.184 | 0.000819 (inactive) | 1.13 | 1.25 | 0.171 | 1.04 | 0.517 | 0.277 | 1.38 | 0.0626 | 0.446 | 0.288 | -0.823 | 0.0257 | -0.0011 | -0.213 | 0.517 | 0.556
CCCCCCc1nc(-c2ccc(-c3ccc(Cl)c(Cl)c3)o2)cc2c1[Si](C(C)C)(C(C)C)OC2 | -0.143 | -0.269 | 0.207 | -2.26 (inactive) | -1.31 | -1.22 | -1.01 | -0.816 | -0.793 | 0.522 | -0.474 | -0.967 | -0.924 | -0.444 | 0.742 | -0.174 | -0.372 | -0.278 | -0.875 | -0.782
CC(C)[Si](C#CCCc1ccccc1)(O[C@H](c1ccccc1)c1cn(Cc2ccccc2)nn1)C(C)C | 0.431 | -0.069 | -0.496 | 0.105 (inactive) | 0.559 | 1.28 | 0.618 | 0.773 | 0.611 | 0.152 | 1.32 | -1.53 | 0.345 | 0.138 | -0.662 | -0.0239 | -0.338 | -0.0827 | 0.427 | 0.544
O=C1C[C@]2(c3ccc([N+](=O)[O-])cc3)C(=O)N(C3CC3)c3cc(CO)ccc3[C@H]2N1C1CCCCC1 | 0.389 | -0.0619 | 0.305 | -0.282 (inactive) | -0.104 | 0.139 | -0.0618 | -0.184 | -0.198 | 0.847 | 0.481 | 0.82 | 0.0985 | -0.301 | -0.931 | -0.178 | -0.0146 | -0.383 | -0.0456 | 0.637
O=C(NCc1ccccc1)[C@@H]1c2ccccc2C(=O)N(Cc2ccc(OC(F)(F)F)cc2)[C@H]1c1ccc(CO)cc1 | 1.34 | 0.658 | -0.0614 | -1.19 (inactive) | -0.354 | 0.37 | -0.942 | -0.88 | -0.808 | -0.187 | 0.259 | -1.1 | -0.725 | -0.437 | 0.284 | -0.0735 | -0.0813 | 0.868 | 1.15 | -0.0863
CC(C)OC(=O)CC(=O)CC(O)c1cccc([N+](=O)[O-])c1 (stereo not given) | 0.784 | 0.645 | 0.851 | -2.86 (inactive) | 0.366 | 0.814 | -0.113 | 0.753 | -0.229 | 0.916 | 1.31 | -1.6 | 0.117 | 0.834 | 0.17 | 0.264 | 0.418 | -0.138 | 1.24 | 0.288
C=CCOC(=O)[C@H]1[C@@H]2C(=O)O[C@@H](c3ccccc3)[C@@H](c3ccccc3)N2[C@@H](c2ccc(OCCOC(=O)[C@@H]3C[C@@H]4C(=O)N[C@@H](CCCCNC(C)=O)C(=O)N4[C@@H]3c3cccc(OCCO)c3)cc2)[C@]12C(=O)Nc1ccccc12 | 1.43 | 0.171 | 0.042 | 0.736 (inactive) | 0.794 | 1.32 | 0.793 | 0.726 | 0.698 | 0.239 | 0.843 | -1.48 | 0.781 | 0.258 | 0.121 | -0.124 | 0.147 | 0.254 | 0.439 | -0.0506
CC(=O)NCCCC[C@@H]1NC(=O)[C@H]2C[C@@H](C(=O)NCCCCCCNC(=O)CS)[C@@H](c3cccc(OCCO)c3)N2C1=O | 1.72 | -0.11 | 0.642 | -0.662 (inactive) | 0.816 | 1.15 | -0.316 | 0.225 | 0.363 | 0.339 | 1.05 | -0.199 | -0.0449 | 0.83 | 0.395 | 0.127 | 0.0444 | -0.0926 | 2.1 | 0.298
COC(=O)[C@@]1(Cc2ccccc2)[C@H]2c3cc(C(=O)N(C)C)n(CCO)c3C[C@H]2CN1C(=O)c1ccccc1 | 0.621 | 1.25 | 1.21 | 0.395 (inactive) | 0.909 | 0.594 | -0.745 | -0.181 | -0.994 | -0.206 | 0.56 | -0.766 | 0.145 | 2.07 | 1.27 | 0.0511 | 0.0005 | 0.623 | 0.952 | 0.723
COc1ccc([Si](C)(C)[C@H]2[C@H](CCO)O[C@@]3(C(=O)N(Cc4ccc(NC(=O)[C@H](C)O)cc4)c4ccccc43)[C@@H]2C)cc1 | 0.931 | 0.162 | 0.193 | -2.32 (inactive) | 1.14 | 1.07 | 0.161 | 0.0961 | 0.156 | 0.531 | 1.42 | -5.22 | 0.378 | 1.19 | 0.0314 | -0.105 | 0.318 | 0.686 | 0.989 | 1.24
